This note sets out measurements from PubChem BioAssay (NCATS).

Structures are written as SMILES. A number with no mark means an inactive call. Inconclusive results are not listed. Calls of active or inactive are those of the source. Calls come from the whole dose curve; as a rule, active = well fitted curve in the direction sought with a large enough effect; inconclusive = small, poorly fitted or top-dose-only effect, or another doubt; inactive = no such curve, though single readings can be large; an effect the other way counts as inactive or inconclusive.

In assay [1] the target is Glutathione peroxidase 1 (Homo sapiens) (UniProt P07203). The experiment in a line: Primary qHTS Assay for Inhibitors of Recombinant Selenoprotein Glutathione Peroxidase 1 (GPX1) (AID 1845191). For activity, negative = inhibition: % is set by controls: 0 for no effect and ±100 for the full control effect. Note: nearly all actives have a fitted effect of over 65% in size. In a few lines: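 GR-coupled readout: NADPH consumption tracked by fluorescence, ex 340/em 450 nm, at t=0 and after 15 min at RT. Final mix 10 nM GPX1, 1 mM GSH, 0.5 mM CHP, 0.5 mM NADPH, 100 nM GR, 0.01% BSA, following 30 min enzyme–compound preincubation.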
A general note: Quantitative high-throughput screening tests each substance at several concentrations.

Assay [2] concerns the target Phospholipid hydroperoxide glutathione peroxidase GPX4 (Homo sapiens) (UniProt P36969). Nature of the assay: Primary qHTS Assay for Inhibitors of Recombinant Selenoprotein Glutathione Peroxidase 4 (GPX4) (AID 1845192). For activity change, negative = inhibition: series mostly up to about 50 µM; % is set by controls: 0 for no effect and ±100 for the full control effect. Note: nearly all actives have a fitted effect of over 65% in size. A digest of the protocol:
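Steps: GPX4 plus compound, 30 min RT; add GR/GSH/NADPH master mix; start with cumene hydroperoxide; read 340/450 nm fluorescence at 0 and 15 min. Finals were 200 nM GPX4, 1 mM GSH, 0.5 mM CHP, 0.5 mM NADPH, 100 nM GR.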

For assay [3], the target named is Luciferin 4-monooxygenase (Photinus pyralis) (UniProt P08659). Nature of the assay: Primary firefly luciferase (FLuc) qHTS assay for identification of artifact compounds. (AID 1845220).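 For activity change, negative = inhibition: series mostly up to about 54 µM; plate controls were DMSO vehicle for no effect and no enzyme for full effect.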 Note: nearly all actives have a fitted effect of over 60% in size. Note: potency is the fitted concentration of half-maximal effect. In a few lines: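 Enzymatic FLuc inhibition assay: compounds pre-exposed to luciferin/ATP (10 uM each) for 15 min, then purified P. pyralis enzyme at 10 nM added. Read-out: luminescence at 5 min.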

The nature of assay [4]: Primary fluorescence-based thiol-reactive (MSTI) qHTS assay for identification of artifact compounds. (AID 1845221).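 For activity change, negative = thiol reactive: series mostly up to about 54 µM; thiol-reactive compounds lower the probe fluorescence signal.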 Note: nearly all actives have a fitted effect of over 65% in size. Note: potency is the fitted concentration of half-maximal effect. In a few lines:
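One-hour, room-temperature, dark incubation of compound with 4 uM MSTI in PBS (pH 7.4, 2% DMSO) precedes a fluorescence read at 525 nm excitation, 598 nm emission; Hill-equation fitting yields concentration-response values.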

The test system of assay [5] is Nanoluciferase (engineered Oplophorus gracilirostris luciferase). The experiment in a line: Primary Nanoluciferase (NLuc) qHTS assay for identification of artifact compounds. (AID 1845222).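 Note: NLuc secreted into diluted conditioned medium of S16 cells; series mostly up to about 54 µM; 0% = DMSO and -100% = no enzyme.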 In a few lines:
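S16 cell supernatant NLuc, 1:55; cpds qHTS; 15 min RT dark; Nano-Glo substrate 1:100, 5 min; luminescence; Hill fit of % inhibition.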

Glutathione peroxidase 1 (Homo sapiens), sequence (P07203 whole entry, looked up): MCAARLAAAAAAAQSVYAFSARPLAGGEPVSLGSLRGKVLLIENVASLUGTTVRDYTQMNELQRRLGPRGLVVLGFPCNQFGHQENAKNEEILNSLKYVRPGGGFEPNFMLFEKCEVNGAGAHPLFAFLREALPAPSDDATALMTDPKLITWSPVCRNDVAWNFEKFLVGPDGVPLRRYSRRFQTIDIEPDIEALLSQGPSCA
Phospholipid hydroperoxide glutathione peroxidase GPX4 (Homo sapiens), sequence (P36969 whole entry, looked up): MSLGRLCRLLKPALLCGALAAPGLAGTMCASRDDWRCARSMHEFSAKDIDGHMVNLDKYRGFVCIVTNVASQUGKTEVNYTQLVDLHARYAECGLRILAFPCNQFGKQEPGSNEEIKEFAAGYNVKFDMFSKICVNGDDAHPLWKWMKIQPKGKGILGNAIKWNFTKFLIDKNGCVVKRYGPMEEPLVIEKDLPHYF

Regarding `CCN(Cc1cc(Nc2nc(C)cn3c(-c4cn[nH]c4)cnc23)sn1)C(C)(C)CO`, the Potency result in assay [1], in assay [2], in assay [3], in assay [4] and in assay [5] was “inactive” each time.
With `C=C(COC(=O)C(O)C(O)CN)C12OC1C1(C)C(=CC2=O)C(O)C(O)CC1C` (stereo not given), the Potency entry in assay [1], in assay [2], in assay [3], in assay [4] and in assay [5] was “inactive” each time.
Consider `CCOc1nc(NC(=O)Cc2cc(OC)ccc2OC)cc(N)c1C#N`, for which the Potency result in assay [1], in assay [2], in assay [3], in assay [4] and in assay [5] was “inactive” each time.
As for `COc1cc(O)cc(/C=C/c2cccc(O)c2)c1`, the Potency entry in assay [1], in assay [2] and in assay [5] was “inactive” throughout. The Potency in assay [3] was 10.7 µM (active); in assay [4] it was 18.9 µM (active).
With `CNC(=O)[C@@H](c1ccccc1)N1CCc2cc(OC)c(OC)cc2[C@@H]1CCc1ccc(C(F)(F)F)cc1`, the Potency entry in assay [1], in assay [2], in assay [3], in assay [4] and in assay [5] was “inactive” in each case.
In the case of `CCc1c[nH]c2ncnc(N3CC[C@](N)(CNC(=O)c4ccc(F)cc4F)C3)c12`, the Potency entry in assay [1], in assay [2], in assay [3], in assay [4] and in assay [5] was “inactive” each time.
In the case of `O=C(Nc1ccccc1Cl)c1cnc2ccc(C3CCNCC3)cn12`, the Potency result in assay [1], in assay [2], in assay [3], in assay [4] and in assay [5] was “inactive” each time.
Regarding `O=C(CCl)Nc1cccc(NC2=NS(=O)(=O)c3ccccc32)c1`, the Potency entry in assay [1], in assay [2], in assay [3], in assay [4] and in assay [5] was “inactive” each time.
Take `CCC(C)C(=O)O[C@H]1[C@H](O)[C@@]2(COC(C)=O)C(CC1(C)C)C1=CCC3[C@@]4(C)CC[C@H](O[C@@H]5O[C@H](C(=O)O)[C@@H](O)[C@H](O)[C@H]5O)[C@@](C)(CO)C4CC[C@@]3(C)[C@]1(C)C[C@@H]2O` (stereo not given in full): the Potency entry in assay [1] and in assay [2] was “inactive” in each case. For the same molecule, in assay [3], the outcome is “inactive [at 11.6 µM]”. The activity change, negative = thiol reactive in assay [4] is 57.8% [at 11.5 µM]. Also, the activity, negative = inhibition in assay [5] is 3.16% [at 11.6 µM].
Consider `CC(C)n1cnc2c(-c3cnc(N)nc3)nc(N3CCOCC3)nc21`, for which the Potency result in assay [1], in assay [2], in assay [3], in assay [4] and in assay [5] was “inactive” in each case.
For the molecule `COc1cccc(N2CCN(C3=Nc4c(F)cccc4[C@H](CC(=O)O)N3c3cc(C(F)(F)F)ccc3OC)CC2)c1`, the Potency entry in assay [1], in assay [2], in assay [3], in assay [4] and in assay [5] was “inactive” each time.
Turning to `COc1cc(O)c2c(c1)/C=C/C[C@H](O)[C@H](O)C(=O)/C=C\C[C@H](C)OC2=O`, the Potency result in assay [1], in assay [2], in assay [3], in assay [4] and in assay [5] was “inactive” in each case.
Consider `COc1cc(CN(CCN)C(=O)c2cccs2)ccc1OCc1ccccc1`, for which the Potency entry in assay [1], in assay [2], in assay [3], in assay [4] and in assay [5] was “inactive” throughout.
`CC(=O)NCc1cccc(OC[C@@H](O)CNCCc2ccc(NS(=O)(=O)c3ccccc3)cc2)c1`: the Potency entry in assay [1], in assay [2], in assay [3], in assay [4] and in assay [5] was “inactive” throughout.
Turning to `Cn1c(=O)c2c(ncn2Cc2ccc(C(C)(C)C)cc2)n(C)c1=O`, the Potency result in assay [1], in assay [2], in assay [3], in assay [4] and in assay [5] was “inactive” each time.
As to `COC(=O)C1=COC(O[C@@H]2O[C@H](CO[C@@H]3O[C@H](COC(=O)/C=C\c4ccc(O)cc4)[C@@H](O)[C@H](O)[C@H]3O)[C@@H](O)[C@H](O)[C@H]2O)C2C(CO)=CCC12` (stereo not given in full), the Potency result in assay [1], in assay [2], in assay [3], in assay [4] and in assay [5] was “inactive” throughout.
As for `Cc1cc2c(cc1N1C(=O)c3cccc4c(CCCO)ccc(c34)C1=O)n(C)c(=O)n2C`, the Potency entry in assay [1], in assay [2], in assay [3], in assay [4] and in assay [5] was “inactive” throughout.
Turning to `COc1cc(F)c(C(C)C)cc1-c1ccc(C(F)(F)F)cc1CN1C(=O)OC(c2cc(C(F)(F)F)cc(C(F)(F)F)c2)C1C` (stereo not given), the Potency entry in assay [1], in assay [2], in assay [3], in assay [4] and in assay [5] was “inactive” each time.
In the case of `N#Cc1ccc2ncnc(NCCc3ccccc3)c2c1`, the Potency result in assay [1], in assay [2], in assay [3], in assay [4] and in assay [5] was “inactive” in each case.
For the molecule `COC1CC(O[C@H]2CC[C@]3(C)C4CC[C@@]5(C)C(=O)[C@]4(CC[C@@H]3C2)CC[C@@H]5C2=CC(=O)OC2)OC(C)C1OC1OC(COC2OC(CO)C(O)C(O)C2O)C(O)C(O)C1O` (stereo not given in full), the Potency result in assay [1] and in assay [2] was “inactive” throughout. Further, in assay [3], the outcome was “inactive [at 11.6 µM]”. In addition, the activity change, negative = thiol reactive in assay [4] was 91.7% [at 11.5 µM]. In assay [5], the activity, negative = inhibition was 0% [at 11.6 µM].
`CC(C)NCCCn1c(Sc2cc3c(cc2I)OCO3)nc2c(N)ncnc21`: the Potency result in assay [1], in assay [2], in assay [3], in assay [4] and in assay [5] was “inactive” throughout.
`CC1(C=O)CCCC2(C)C1CCC13CC(CO)C(CCC12)C3` (stereo not given): the Potency entry in assay [1], in assay [2], in assay [3], in assay [4] and in assay [5] was “inactive” in each case.
As for `CCC/C=C/C(=O)O[C@H]1CC(C)(C)CC2[C@@]13[C@H](O)C[C@]1(C)[C@@]2(CCC2[C@@]4(C)CC[C@H](O[C@@H]5O[C@H](C(=O)O)[C@@H](O)[C@H](O[C@@H]6O[C@H](CO)[C@H](O)[C@H](O)[C@H]6O[C@@H]6O[C@@H](C)[C@H](O)[C@@H](O)[C@H]6O[C@@H]6OC[C@](O)(CO)[C@H]6O)[C@H]5O[C@@H]5O[C@H](CO)[C@H](O)[C@H](O)[C@H]5O)C(C)(C)C4CC[C@]21C)O[C@H]3O` (stereo not given in full), in assay [1], the outcome is “inactive [at 9.52 µM]”. Further, the activity change, negative = inhibition in assay [2] was -7.28% [at 9.73 µM]; in assay [3], 0.937% [at 11.6 µM]. Besides, the activity change, negative = thiol reactive in assay [4] is 163% [at 11.5 µM]. For the same molecule, the activity, negative = inhibition in assay [5] is 2.33% [at 11.6 µM].
